SMILES strings stand for the structures. Unmarked numbers belong to inactive results. Results filed as inconclusive are left out. Calls of active or inactive are those of the source. Unless noted, calls come from the whole dose curve.

Assay [1] can be described thus: Nuclear factor erythroid 2-related factor 2/antioxidant responsive element (Nrf2/ARE) small molecule agonists: qHTS cell viability counter screen in human keratinocytes (AID 1919968; active = well fitted curve in the direction sought with a large enough effect in the repeat runs; an effect the other way counts as inactive or inconclusive; note: nearly all actives have a fitted effect of over 55% in size; note: potency is the fitted concentration of half-maximal effect). Summed up:
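KeratinoSens cells (HaCaT keratinocytes stably carrying an ARE-luciferase reporter) were seeded at 1,500 cells/well and rested 5 h at 37 C/5% CO2. They were then exposed to compounds in DMSO for 23 h. Viability was read by CellTiter-Fluor fluorescence after 1 h.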

Assay [2] can be described thus: Nuclear factor erythroid 2-related factor 2/antioxidant responsive element (Nrf2/ARE) small molecule agonists: luciferase reporter gene qHTS assay in human keratinocytes (AID 1919969; note: nearly all actives have a fitted effect of over 35% in size; note: potency is the fitted concentration of half-maximal effect). (In general: Reporter assays use an easily measured gene product as a stand-in for the process of interest.)
The target in assay [3] is Gonadotropin-releasing hormone receptor (Homo sapiens) (UniProt P30968). Kind of assay: Human gonadotropin-releasing hormone receptor (GnRHR) small molecule agonists, calcium flux assay in GnRHR-HEK293 cells (AID 1920063). Note: nearly all actives have a fitted effect of over 35% in size. Summed up:
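HEK293 cells stably expressing human GnRHR were plated 18 h at 37 °C, loaded with calcium dye 1 h at 37 °C, then given compound in agonist mode; fluorescence (Ex/Em 480/540) read kinetically for 3 min at 1 s intervals.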
Background: Calcium assays in cells follow changes in intracellular calcium, usually with a dye or a luminescent sensor.

The target in assay [4] is KiSS-1 receptor (Homo sapiens) (UniProt Q969F8). Kind of assay: Human kisspeptin (KISS1R) small molecule agonists, calcium flux assay in KISS1R-HEK293 cells (AID 1920064; active = well fitted curve in the direction sought with a large enough effect in the repeat runs; an effect the other way counts as inactive or inconclusive). Summed up:
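HEK293 cells stably expressing human KISS1R were plated 18 h at 37 °C, loaded with calcium dye for 1 h at 37 °C, then given compound by pin tool. Fluorescence (Ex/Em 480/540) was read kinetically for 3 min.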

Assay [5] can be described thus: G protein-coupled receptor (GPCR) small molecule agonists, calcium flux assay: HEK293 wild type cell line counter screen (AID 1920065). Put shortly: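 Cells were plated and cultured 18 h at 37 C/5% CO2, then loaded with calcium dye for 1 h at 37 C. Compounds in DMSO were pin-transferred in agonist mode, and fluorescence (Ex/Em 480/540) was read kinetically for 3 min at 1 s intervals.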

A short description of assay [6]: p53 small molecule agonists, cell-based qHTS assay with rat liver microsomes (AID 1963578). Put shortly:
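Agonist mode in p53RE-bla reporter cells, with compounds co-incubated 16 h at 37 C alongside 0.5 mg/mL rat liver microsomes and 0.5 mg/mL NADPH (final), followed by a 2 h LiveBLAzer detection step.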
(In general: qHTS replaces the single test concentration by a dilution series.)

Assay [7] can be described thus: p53 small molecule agonists, cell-based qHTS assay with human liver microsomes: qHTS cell viability counter screen (AID 1963579). Note: nearly all actives have a fitted effect of over 45% in size. Summed up: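 Metabolically activated exposure: compounds, human liver microsomes and NADPH (0.5 mg/mL final apiece) were added to p53RE-bla cells seeded 5 h earlier, left 16 h at 37 C, and then assessed for viability by CellTiter-Glo luminescence.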

Assay [8] in a line: p53 small molecule agonists, cell-based qHTS assay with rat liver microsomes: qHTS cell viability counter screen (AID 1963580). Note: nearly all actives have a fitted effect of over 45% in size. Put shortly: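 HCT-116 p53RE-bla, 4,000 cells/well, 5 h pre-incubation; cpd + rat liver microsomes 0.5 mg/mL + NADPH 0.5 mg/mL (final); 16 h, 37 C; CellTiter-Glo, 30 min RT; luminescence.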
Assay [9] is described as follows: p53 small molecule agonists, cell-based qHTS assay: qHTS cell viability counter screen (AID 1963581). Note: nearly all actives have a fitted effect of over 45% in size. Summed up:
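p53RE-bla HCT-116 cells were exposed to compounds for 16 h at 37 C; after the beta-lactamase FRET read in the same wells, CellTiter-Glo was added and luminescence (intracellular ATP) read after 30 min at room temperature.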

Assay [10] in a line: p53 small molecule agonists, cell-based qHTS assay (AID 1963582; active = well fitted activation curve with a large enough effect in the signal ratio in the repeat runs, not every such curve was filed as active; the % refers to the signal ratio). Put shortly: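 p53RE-bla beta-lactamase reporter cells rested 5 h at 37 C/5% CO2, then received compounds in DMSO by pin transfer and were incubated 16 h at 37 C. LiveBLAzer B/G FRET substrate was loaded for 2 h at room temperature before fluorescence reading.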
Assay [11] has as its target 5-hydroxytryptamine receptor 2A (Homo sapiens) (UniProt P28223). Kind of assay: 5-hydroxytryptamine receptor 2A (HTR2A) small molecule antagonists, cell-based qHTS assay (AID 1963586). Note: nearly all actives have a fitted effect of over 45% in size. Note: potency is the fitted concentration of half-maximal effect. Put shortly:
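Antagonist-mode intracellular calcium assay: DOI (4 nM) added after 5 min compound pre-incubation at room temperature to dye-loaded HTR2A-CHO cells. Fluorescence followed for 3 min, sampled every second.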

Assay [12] has the same target. Kind of assay: 5-hydroxytryptamine receptor 2A (HTR2A) small molecule agonists, cell-based qHTS assay (AID 1963587). Note: nearly all actives have a fitted effect of over 30% in size. Note: potency is the fitted concentration of half-maximal effect. Summed up:
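Kinetic calcium-flux fluorescence (2 min, 1 sec intervals) after compound addition in agonist mode. HTR2A-CHO cells were cultured 18 h, then dye-loaded 1 h at 37 C.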

Assay [13] concerns the target Muscarinic acetylcholine receptor M1 (Homo sapiens) (UniProt P11229). Kind of assay: Cholinergic receptor muscarinic 1 (CHRM1) small molecule antagonists, cell-based qHTS assay (AID 1963588). Note: nearly all actives have a fitted effect of over 40% in size. Note: potency is the fitted concentration of half-maximal effect. Summed up: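 CHRM1-CHO calcium-flux assay, antagonist mode. Cells were seeded 18 h, dye-loaded 1 h at 37 C and given compound for 5 min at RT, then acetylcholine was added at 50nM. FDSS fluorescence was read 3 min; 15 concentrations, three runs.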

Assay [14] has the same target. Kind of assay: Cholinergic receptor muscarinic 1 (CHRM1) small molecule agonists, cell-based qHTS assay (AID 1963589). Note: nearly all actives have a fitted effect of over 35% in size. Summed up:
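CHO cells stably expressing human CHRM1, seeded 18 h at 37 C/5% CO2, dye-loaded 1 h at 37 C, then given compound in agonist mode; intracellular calcium fluorescence read kinetically at 1 s intervals. Fifteen concentrations, three independent runs.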

Assay [15] can be described thus: cAMP Responsive Elements (CRE) small molecule agonists, cell-based qHTS assay (AID 1963590). Put shortly:
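CRE-bla HEK 293T cells in DMEM with 10% dialyzed FBS, NEAA, pyruvate and 25 mM HEPES were plated 18 h at 37 C/5% CO2, then exposed to compounds in DMSO for 3 h before LiveBLAzer B/G FRET substrate addition.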

Assay [16] in a line: cAMP Responsive Elements (CRE) small molecule antagonists, cell-based qHTS assay (AID 1963591; active = well fitted inhibition curve with a large enough effect in the signal ratio in the repeat runs, not every such curve was filed as active; the % refers to the signal ratio). Put shortly: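 CRE-bla HEK293T cells were plated 18 h at 37 °C/5% CO2, pinned with compound in DMSO, then stimulated with NKH477 at 0.25 uM final for 3 h. LiveBLAzer B/G FRET substrate was added and plates incubated 2 h at room temperature.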
For assay [17], the target named is Beta-2 adrenergic receptor (Homo sapiens) (UniProt P07550). Kind of assay: Adrenergic beta2 receptor (ADRB2) small molecule antagonists, cell-based qHTS assay (AID 1963592). Note: series mostly up to about 92 µM; nearly all actives have a fitted effect of over 50% in size. Put shortly:
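Cells (CHO, stable ADRB2 overexpression) incubated 18-20hr at 37C; compounds added from DMSO; agonist mix (1nM isoproterenol, 100uM IBMX, 25uM Ro-20-1724) added; 0.5hr RT; d2-cAMP and anti-cAMP-cryptate added; 1hr RT; 665/615 nm read.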

The target is the same in assay [18]. Kind of assay: Adrenergic beta2 receptor (ADRB2) small molecule agonists, cell-based qHTS assay (AID 1963593).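 Note: CHO cells stably overexpressing human ADRB2.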 Summed up: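 CHO cells stably over-expressing ADRB2 were plated overnight at 37C, then dosed with compounds plus a stimulation mix containing 100uM IBMX and 25uM Ro-20-1724 for 0.5hr at room temperature. cAMP was measured by HTRF competition, 1hr.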

For assay [19], the target named is D(2) dopamine receptor (Homo sapiens) (UniProt P14416). Kind of assay: Dopamine D2 receptor (DRD2) small molecule agonists, cell-based qHTS assay (AID 1963594). Note: nearly all actives have a fitted effect of over 35% in size. Put shortly: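 cAMP accumulation in DRD2-HEK293 cells measured by HTRF after 1 h detection; compounds added 10 min before NKH477 (200nM […]) forskolin-analogue stimulation, 30 min at room temperature, with Ro20-1724 present at 0.1 mM final.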

Assay [20] has the same target. Kind of assay: Dopamine D2 receptor (DRD2) small molecule antagonists, cell-based qHTS assay (AID 1963595; active = well fitted inhibition curve with a large enough effect in the signal ratio in the repeat runs, with a control signal flat; the % refers to the signal ratio). Summed up: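 Antagonism was scored as restored cAMP in HEK293-DRD2 cells. These cells were stimulated with 200 nM NKH477 and 12 nM quinpirole for 30 min at room temperature, in the presence of 0.1 mM Ro20-1724.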

Beta-2 adrenergic receptor (Homo sapiens), sequence (P07550 whole entry, looked up): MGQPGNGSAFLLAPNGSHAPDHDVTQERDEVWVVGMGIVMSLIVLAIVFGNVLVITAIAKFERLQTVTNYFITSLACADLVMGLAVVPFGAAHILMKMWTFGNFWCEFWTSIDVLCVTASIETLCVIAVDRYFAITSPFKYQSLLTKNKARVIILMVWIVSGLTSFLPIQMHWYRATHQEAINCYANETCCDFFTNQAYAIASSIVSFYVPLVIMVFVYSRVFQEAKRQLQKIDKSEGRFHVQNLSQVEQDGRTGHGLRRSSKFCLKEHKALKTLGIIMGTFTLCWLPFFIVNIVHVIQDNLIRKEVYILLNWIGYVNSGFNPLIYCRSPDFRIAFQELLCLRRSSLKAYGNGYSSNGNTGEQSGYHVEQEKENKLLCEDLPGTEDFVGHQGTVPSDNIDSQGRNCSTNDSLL
D(2) dopamine receptor (Homo sapiens), sequence (P14416 whole entry, looked up): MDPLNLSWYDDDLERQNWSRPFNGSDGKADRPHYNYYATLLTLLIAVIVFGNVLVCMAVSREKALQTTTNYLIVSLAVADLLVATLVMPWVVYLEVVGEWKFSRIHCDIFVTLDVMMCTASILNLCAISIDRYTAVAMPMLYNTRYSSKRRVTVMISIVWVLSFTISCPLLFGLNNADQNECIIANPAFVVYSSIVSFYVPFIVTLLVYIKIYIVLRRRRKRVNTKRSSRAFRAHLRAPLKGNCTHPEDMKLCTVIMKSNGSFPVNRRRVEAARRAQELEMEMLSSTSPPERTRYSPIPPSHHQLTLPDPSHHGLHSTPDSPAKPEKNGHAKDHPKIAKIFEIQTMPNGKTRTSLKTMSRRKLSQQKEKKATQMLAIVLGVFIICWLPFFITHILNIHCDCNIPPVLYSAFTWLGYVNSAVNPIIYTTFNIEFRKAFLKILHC
Gonadotropin-releasing hormone receptor (Homo sapiens), sequence (P30968 whole entry, looked up): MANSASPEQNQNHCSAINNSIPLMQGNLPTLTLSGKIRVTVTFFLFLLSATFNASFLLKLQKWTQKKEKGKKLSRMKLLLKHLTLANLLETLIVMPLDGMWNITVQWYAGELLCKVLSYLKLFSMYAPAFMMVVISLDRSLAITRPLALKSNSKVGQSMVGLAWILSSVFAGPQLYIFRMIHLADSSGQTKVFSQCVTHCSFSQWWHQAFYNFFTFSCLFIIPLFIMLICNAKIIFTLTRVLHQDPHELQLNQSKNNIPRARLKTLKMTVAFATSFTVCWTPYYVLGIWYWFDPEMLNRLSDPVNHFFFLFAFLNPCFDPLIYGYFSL
KiSS-1 receptor (Homo sapiens), sequence (Q969F8 whole entry, looked up): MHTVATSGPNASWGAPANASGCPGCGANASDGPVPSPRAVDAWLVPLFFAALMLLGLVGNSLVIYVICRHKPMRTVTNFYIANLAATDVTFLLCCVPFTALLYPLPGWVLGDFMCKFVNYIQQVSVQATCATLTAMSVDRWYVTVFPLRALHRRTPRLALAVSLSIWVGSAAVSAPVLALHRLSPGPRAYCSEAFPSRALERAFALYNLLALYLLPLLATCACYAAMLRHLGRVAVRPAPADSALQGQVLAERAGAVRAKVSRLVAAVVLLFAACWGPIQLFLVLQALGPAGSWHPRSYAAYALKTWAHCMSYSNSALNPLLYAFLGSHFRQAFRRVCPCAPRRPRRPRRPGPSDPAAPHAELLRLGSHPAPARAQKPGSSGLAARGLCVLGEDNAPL
Muscarinic acetylcholine receptor M1 (Homo sapiens), sequence (P11229 whole entry, looked up): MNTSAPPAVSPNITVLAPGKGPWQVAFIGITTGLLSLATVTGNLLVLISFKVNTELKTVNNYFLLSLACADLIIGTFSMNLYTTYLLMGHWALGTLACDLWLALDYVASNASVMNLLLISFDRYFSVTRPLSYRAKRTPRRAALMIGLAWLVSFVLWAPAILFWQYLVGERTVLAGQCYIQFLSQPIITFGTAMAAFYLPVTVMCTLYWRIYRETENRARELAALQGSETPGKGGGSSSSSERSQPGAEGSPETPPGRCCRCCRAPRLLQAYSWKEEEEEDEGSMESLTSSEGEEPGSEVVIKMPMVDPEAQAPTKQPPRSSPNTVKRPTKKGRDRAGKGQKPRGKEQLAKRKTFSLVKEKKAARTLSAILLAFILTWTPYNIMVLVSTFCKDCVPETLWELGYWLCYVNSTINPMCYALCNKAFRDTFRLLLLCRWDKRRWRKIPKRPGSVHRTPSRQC
5-hydroxytryptamine receptor 2A (Homo sapiens), sequence (P28223 whole entry, looked up): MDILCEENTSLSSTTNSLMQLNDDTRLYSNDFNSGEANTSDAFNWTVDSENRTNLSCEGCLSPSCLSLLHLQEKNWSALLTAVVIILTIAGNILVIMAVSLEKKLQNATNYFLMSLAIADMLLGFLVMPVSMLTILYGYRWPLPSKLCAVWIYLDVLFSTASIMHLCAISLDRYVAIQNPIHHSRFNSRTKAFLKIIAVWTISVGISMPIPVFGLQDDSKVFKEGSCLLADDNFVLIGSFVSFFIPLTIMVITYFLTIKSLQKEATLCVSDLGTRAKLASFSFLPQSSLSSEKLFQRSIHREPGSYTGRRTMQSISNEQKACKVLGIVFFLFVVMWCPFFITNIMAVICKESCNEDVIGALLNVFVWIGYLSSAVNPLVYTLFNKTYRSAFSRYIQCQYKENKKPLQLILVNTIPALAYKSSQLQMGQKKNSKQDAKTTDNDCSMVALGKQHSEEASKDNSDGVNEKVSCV

As for `CCCCC(CC)COC(=O)CCCCC(=O)OCc1ccccc1` (centres undefined), the Potency entry in [1], in [2], in assay [3], in assay [4], in assay [5] and in assay [6] was “inactive” each time. Also, the Potency result in [7], in [8], in [9], in [10], in assay [11] and in assay [12] was “inactive” throughout. For the same molecule, the Potency result in [13], in assay [14], in assay [15], in assay [16], in assay [17] and in assay [18] was “inactive” in each case. For the same molecule, the Potency result in assay [19] and in assay [20] was “inactive” throughout.

With `C[Si](C)(C)C`, the Potency entry in [1], in assay [2], in assay [3], in [4], in [5] and in assay [7] was “inactive” each time. Further, the Potency result in [9], in assay [10], in assay [12], in assay [13], in assay [14] and in [15] was “inactive” throughout. Moreover, the Potency result in assay [16] and in assay [20] was “inactive” in each case.

In the case of `CC(=O)Oc1ccc(C2(c3ccc(OC(C)=O)cc3)Oc3ccccc3NC2=O)cc1`, the Potency entry in assay [1], in assay [2], in assay [3], in [4], in assay [5] and in [6] was “inactive” in each case. In addition, the Potency result in assay [11], in assay [12], in assay [14], in [15], in assay [17] and in assay [19] was “inactive” each time.

With `Nc1nnc(-c2ccc([N+](=O)[O-])o2)o1`, the Potency result in assay [1], in assay [3], in assay [4], in assay [5], in [6] and in assay [7] was “inactive” in each case. The Potency entry in [8], in assay [9], in [10], in assay [11], in assay [12] and in assay [13] was “inactive” in each case. The Potency result in assay [14], in assay [15], in assay [16], in assay [17] and in assay [18] was “inactive” each time. Besides, the Potency in assay [2] was 61.1 µM (active).

For the molecule `COc1cc(NS(=O)(=O)c2ccc(N)cc2)nc(C)n1`, the Potency entry in assay [1], in assay [2], in assay [3], in assay [4], in [5] and in assay [7] was “inactive” in each case. Further, the Potency result in assay [8], in [9], in assay [10], in [11], in assay [12] and in [13] was “inactive” throughout. Also, the Potency entry in [14], in assay [15], in assay [16], in [17], in [18] and in assay [19] was “inactive” each time. Besides, the Potency entry in [20] was “inactive”.

Consider `Cc1cc(C)c(C)c(C)c1`, for which the Potency result in assay [1], in [2], in [3], in assay [4], in [5] and in [7] was “inactive” in each case. In addition, the Potency result in [8], in assay [9], in [10], in assay [11], in assay [12] and in [13] was “inactive” each time. For the same molecule, the Potency result in assay [14], in assay [15], in [16], in assay [17], in [19] and in [20] was “inactive” in each case.

Consider `O=C=NC1CCC(CC2CCC(N=C=O)CC2)CC1` (centres undefined), for which the Potency in assay [1] was 12.2 µM (active); in assay [11], 2.98 µM (active); in assay [12], 1.95 µM (active); in [13], 4.21 µM (active). Besides, the Potency entry in assay [2], in assay [3], in assay [4], in assay [5], in [7] and in assay [8] was “inactive” in each case. Further, the Potency result in assay [9], in [10], in assay [14], in assay [15], in assay [16] and in [17] was “inactive” in each case. Besides, the Potency result in [18] and in [19] was “inactive” throughout.

(Values after PubChem BioAssay (Tox21).)
